± gives the standard deviation.
The sequences below were run on MILI (PIWIL2) piRISC loaded with L1MC piRNA (26 nt) (assay: pre-steady-state target cleavage rate (min^-1); guide: L1MC piRNA 5'p-UAACUAAAUACUAUGCAAGCUGUAGG; MIWI and MILI are mouse PIWI proteins and EfPiwi is from a freshwater sponge; tags in brackets are library labels; higher = faster piRNA-guided slicing of the target). Conditions: auxiliary factor: 500 nM mouse GTSF1.
In short: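 In Cleave-'n-Seq, a transcribed, DNA-blocked target RNA library (0.1 nM) was combined with 1 nM active affinity-purified piRISC bearing one synthetic guide, with or without 500 nM GTSF1 partner protein. Reactions ran in HEPES–potassium acetate buffer at 33 °C for 0–8 or 0–960 min. Uncleaved targets were sequenced and normalised to depth and to weakly complementary targets, three trials were pooled, and k3 was capped at 0.0001 min^-1. The pre-steady-state cleavage rate was obtained by fitting a burst-and-steady-state model.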

Sequence	pre-steady-state target cleavage rate
UCCUGGAACUGCUUGCAAAGUAUUUAGUUA	0.117 ± 0.01
UCCUGGAUGAGCUUGCAUAGUAUUUAGUUC [g2:g21:cont:t1C]	0.166 ± 0.014
UCCUGCUACUGCUUGCAUAGUAAUUAGUUA	0.175 ± 0.023
UCCUGGUACAGCUUGCAUAGUAUUUAGUAA	0.283 ± 0.036
UCCUGCUACAGGUUGCAUAGUUUUUAGUUA	0.0345 ± 0.007
UCCUGGUACAGCUUGCAUAGUAUUCUAGUUA	0.353 ± 0.088
UCCUGGAACAGGUUGCAUAGUAAUUAGUUA	0.206 ± 0.017
UCCUGGUACAGCUUGCAUAUUAUUUAGUUA	0.0704 ± 0.01
UCCUGGAUGAGCUGCAUAGUAUUUAGUUA	0.101 ± 0.013
UCCUGGAACAGGUUGCAUAGUUUUUAGUUA	0.0335 ± 0.0065
UCCUGCUACACCUAGCAUAGUAUUUAGUUA	0.254 ± 0.021
UCCUGCUACAGCUUGGCAUAGUAUUUAGUUA	0.307 ± 0.051
UCCUGCUAGAGCAUGCAUAGUAUUUAGUUA	0.226 ± 0.018
UCCUGCUUCAGCUUGCAUAGUAUUUACUUA	0.116 ± 0.021
UCCUCCUACUGCUUGCAUACUAUUUAGUUA	0.0694 ± 0.011
UCCUGGUUGAGCUUGCAUAGUAUUUAGUUA	0.179 ± 0.017
UCCUGGUACAGGUUGCAUAGUAUUUAGUUA	0.217 ± 0.022
UCCUGGAUGUGCUUGCAAAGUAUUUAGUUA	0.0492 ± 0.011
UCCUGGAAGAGGUUGCAUAGUAUUUAGUUA	0.233 ± 0.012
UCCUGGAAUCAGCUUGCAUAGUAUUUAGUUA	0.278 ± 0.021

Sequence	pre-steady-state target cleavage rate
UCCUCCUACAGGAAGCAUAGUAUUUAGUUA	0.292 ± 0.011
UCCUGGAUCAGUCUUGCAUAGUAUUUAGUUA	0.212 ± 0.016
UCCUGGAACAGCUGUGCAUAGUAUUUAGUUA	0.206 ± 0.015
UCCUGGAACAGCUUGCAUAGUCUUUAGUUA	0.197 ± 0.016
UCCUGGAUGAGCUUGCUUAGUAAUUAGUUA	0.191 ± 0.019
UCCUGGAACAGGUUGCAUAGUAUUUAGUUA	0.308 ± 0.018
UCCUCCUAGAGGUUGCAUAGUAUUUAGUUA	0.205 ± 0.011
UCCUGGUACAGCAUGCAUAGUAAUUAGUUA	0.193 ± 0.025
UCCUCCUACAGCUUGCAUAGUAUUUACUUA	0.206 ± 0.039
UCCUGGAUGUGCUUGCAUAGUAGUUUAGUUA	0.0704 ± 0.017
UCCUCGUACAGCUAGCAUAGUAUUUAGUUA	0.281 ± 0.012
UCCUCCUACAGCAUGCUUAGUAUUUAGUUA	0.206 ± 0.015
UCCUCCUACAGCUUGCAUAGUAUUAAGUUA	0.178 ± 0.026
UCCUGGAACAGGAAGCAUAGUAUUUAGUUA	0.199 ± 0.016
UCCUCCUACAGCUUGCAAAGUAAUUAGUUA	0.116 ± 0.012
UCCUGCUACAGCUUUCAUAGUAUUUAGUUA	0.188 ± 0.021
UCCUCCUACAGCUUGCAUAGUGUUUAGUUA	0.211 ± 0.017
UCCUGGAACAGCAUGCAUAGUAUAUAGUUA	0.247 ± 0.025
UCCUGCUACAGCUUGCUAAGUAUUUAGUUA	0.176 ± 0.018
UCCUGGAUGUCCUUGCAUAGUUUUUAGUUA	0.0125 ± 0.0057

Same assay, conditions: auxiliary factor: none (no GTSF1)

Sequence	pre-steady-state target cleavage rate
UCCUGGAACUGCUUGCAAAGUAUUUAGUUA	0.00518 ± 0.0021
UCCUGGAUGAGCUUGCAUAGUAUUUAGUUC [g2:g21:cont:t1C]	0.00562 ± 0.0029
UCCUGCUACUGCUUGCAUAGUAAUUAGUUA	0.00358 ± 0.0023
UCCUGGUACAGCUUGCAUAGUAUUUAGUAA	0.00667 ± 0.0024
UCCUGCUACAGGUUGCAUAGUUUUUAGUUA	0.0063 ± 0.0021
UCCUGGUACAGCUUGCAUAGUAUUCUAGUUA	0.00551 ± 0.0045
UCCUGGAACAGGUUGCAUAGUAAUUAGUUA	0.0075 ± 0.0018
UCCUGGUACAGCUUGCAUAUUAUUUAGUUA	0.00385 ± 0.0027
UCCUGGAUGAGCUGCAUAGUAUUUAGUUA	0.00501 ± 0.0028
UCCUGGAACAGGUUGCAUAGUUUUUAGUUA	0.00467 ± 0.0021
UCCUGCUACACCUAGCAUAGUAUUUAGUUA	0.00758 ± 0.0022
UCCUGCUACAGCUUGGCAUAGUAUUUAGUUA	0.00405 ± 0.0027
UCCUGCUAGAGCAUGCAUAGUAUUUAGUUA	0.00708 ± 0.0024
UCCUGCUUCAGCUUGCAUAGUAUUUACUUA	0.00294 ± 0.0023
UCCUCCUACUGCUUGCAUACUAUUUAGUUA	0.00355 ± 0.0019
UCCUGGUUGAGCUUGCAUAGUAUUUAGUUA	0.0113 ± 0.0033
UCCUGGUACAGGUUGCAUAGUAUUUAGUUA	0.0148 ± 0.004
UCCUGGAUGUGCUUGCAAAGUAUUUAGUUA	0.00756 ± 0.0024
UCCUGGAAGAGGUUGCAUAGUAUUUAGUUA	0.0116 ± 0.0031
UCCUGGAAUCAGCUUGCAUAGUAUUUAGUUA	0.016 ± 0.0034

Sequence	pre-steady-state target cleavage rate
UCCUCCUACAGGAAGCAUAGUAUUUAGUUA	0.00603 ± 0.0024
UCCUGGAUCAGUCUUGCAUAGUAUUUAGUUA	0.0108 ± 0.0023
UCCUGGAACAGCUGUGCAUAGUAUUUAGUUA	0.00954 ± 0.0024
UCCUGGAACAGCUUGCAUAGUCUUUAGUUA	0.00483 ± 0.0022
UCCUGGAUGAGCUUGCUUAGUAAUUAGUUA	0.00839 ± 0.0025
UCCUGGAACAGGUUGCAUAGUAUUUAGUUA	0.0111 ± 0.0022
UCCUCCUAGAGGUUGCAUAGUAUUUAGUUA	0.00716 ± 0.0022
UCCUGGUACAGCAUGCAUAGUAAUUAGUUA	0.013 ± 0.0032
UCCUCCUACAGCUUGCAUAGUAUUUACUUA	0.00429 ± 0.0025
UCCUGGAUGUGCUUGCAUAGUAGUUUAGUUA	0.00921 ± 0.0027
UCCUCGUACAGCUAGCAUAGUAUUUAGUUA	0.00766 ± 0.0022
UCCUCCUACAGCAUGCUUAGUAUUUAGUUA	0.00645 ± 0.0024
UCCUCCUACAGCUUGCAUAGUAUUAAGUUA	0.00415 ± 0.0024
UCCUGGAACAGGAAGCAUAGUAUUUAGUUA	0.00491 ± 0.0024
UCCUCCUACAGCUUGCAAAGUAAUUAGUUA	0.00331 ± 0.0024
UCCUGCUACAGCUUUCAUAGUAUUUAGUUA	0.00503 ± 0.0022
UCCUCCUACAGCUUGCAUAGUGUUUAGUUA	0.00543 ± 0.0025
UCCUGGAACAGCAUGCAUAGUAUAUAGUUA	0.0058 ± 0.0025
UCCUGCUACAGCUUGCUAAGUAUUUAGUUA	0.00399 ± 0.0022
UCCUGGAUGUCCUUGCAUAGUUUUUAGUUA	0.00594 ± 0.0021

Source: the supplement of paper PMC10338343
